Assay results taken from PubChem BioAssay AID927 (National Center for Advancing Translational Sciences (NCATS), 2007).
About 65 (0.1%) of roughly 60,000 compounds were called active. This excerpt belongs to a sample that is enriched for actives. A number with no mark means an inactive call. Calls follow the shape of the dose curve; as a rule, active = well fitted inhibition curve with a large enough effect; inconclusive = small, poorly fitted or top-dose-only effect; inactive = no such curve, though single readings can be large or run the other way.

These molecules were tested against Ubiquitin carboxyl-terminal hydrolase 2 (Homo sapiens) (UniProt O75604) (assay: qHTS Assay for Inhibitors of Ubiquitin-specific Protease USP2a). Conditions: USP2a enzymatic assay; Potency: qHTS inhibition; series mostly up to 38.3 µM; activity change, negative = inhibition: at the top concentration.
Chain of Ubiquitin carboxyl-terminal hydrolase 2 (Homo sapiens) (O75604 whole entry, looked up): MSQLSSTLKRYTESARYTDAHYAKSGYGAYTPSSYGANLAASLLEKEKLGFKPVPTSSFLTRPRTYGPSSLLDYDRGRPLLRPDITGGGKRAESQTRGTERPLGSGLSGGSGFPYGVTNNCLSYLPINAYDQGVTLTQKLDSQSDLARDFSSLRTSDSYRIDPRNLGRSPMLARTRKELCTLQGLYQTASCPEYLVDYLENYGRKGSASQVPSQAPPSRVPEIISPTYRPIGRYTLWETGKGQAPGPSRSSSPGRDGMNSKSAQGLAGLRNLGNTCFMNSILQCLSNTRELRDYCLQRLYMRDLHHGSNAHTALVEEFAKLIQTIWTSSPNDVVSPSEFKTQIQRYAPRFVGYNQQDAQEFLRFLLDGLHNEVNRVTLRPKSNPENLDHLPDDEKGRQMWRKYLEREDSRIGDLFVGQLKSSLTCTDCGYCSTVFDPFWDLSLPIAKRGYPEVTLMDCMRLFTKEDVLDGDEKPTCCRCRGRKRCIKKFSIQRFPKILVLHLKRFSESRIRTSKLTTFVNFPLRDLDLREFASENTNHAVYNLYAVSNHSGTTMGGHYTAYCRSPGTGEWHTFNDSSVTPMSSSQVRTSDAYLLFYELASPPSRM
Method in brief: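 20 nM USP2 core + cpd, 30 min RT; add 20 nM Ub-PLA2/20 uM NBD C6-HPC; read Ex460/Em535 at 0 h and 2.5 h. Normalized to NEM; qHTS curve fit/classification.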
Also: nearly all actives have a fitted effect of over 60% in size.
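For activity change, negative = inhibition in this document: plate controls were DMSO for no effect and NEM full inhibition control for full effect.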
Potency is read from the fitted curve at half-maximal effect.

| Compound | activity change, negative = inhibition | Potency |
| --- | --- | --- |
| CCS(=O)(=O)N1CCCC(C(=O)NCCCN(C)Cc2ccccc2)C1 (centres undefined) | 4.58% |  |
| Cc1cccc2c3c(ccc12)C1=C(C(=O)C3=O)C(C)CO1 (centres undefined) | 24.5% |  |
| CCCS(=O)(=O)N1CCCC(C(=O)NCCN2CCCCC2C)C1 (centres undefined) | -14% |  |
| COCCCN1C(=O)C(=O)/C(=C(/O)c2ccc3c(c2)CC(C)O3)C1c1cccnc1 (centres undefined) | 1.42% |  |
| CCCn1c(=O)c2ccccc2n2c(SCC(=O)/C(C#N)=C(\C)N)nnc12 | 5.46% |  |
| CCOC(=O)N1CCN(C(=O)CN(c2ccc(C)c(C)c2)S(=O)(=O)c2ccccc2)CC1 | 18.3% |  |
| O=C(Nc1cccc(F)c1)N1CC2(CCN(C(=O)c3csnn3)CC2)C1 | 12.9% |  |
| CC1(C)CC(=O)C(C=NCCC2=CCCCC2)=C(O)C1 | 6.05% [at 7.66 µM] |  |
| O=C(O)c1ccc(COCC(F)(F)F)cc1 | -7.83% |  |
| CC(=O)Nc1ccc(S(=O)(=O)N2CCC(N(C)CCC(C)C)CC2)cc1 | 4% |  |
| CC(C)=CCC/C(C)=C/CC/C(C)=C/CC/C(C)=C/CO | -13.7% |  |
| O=C(NCc1cccnc1)c1cn(-c2ccccc2)nc1-c1cccs1 | 28.9% |  |
| O=C1C2(c3ccccc3)CN(CCCO)CC1(c1ccccc1)CN(CCCO)C2 | -3% |  |
| COc1ccc(CNC2CCCCC2)cc1 | 6.59% |  |
| CCCc1[nH]nc2c1C(C1CC=CCC1)C(C#N)=C(N)O2 (centres undefined) | 4.18% |  |
| Cc1ccc(S(=O)(=O)N(C)CC(=O)NC2CCCC2)cc1 | 6.82% |  |
| CN1CCCc2cc(C#N)c(=O)[nH]c21 | 2.48% [at 7.66 µM] |  |
| CCOC(=O)c1cc2c(n(-c3ccc(C)cc3)c1=O)CCCC2=O | 0.672% |  |
| CCN(CC)CCN1C(=O)C(=O)/C(=C(/O)c2ccccc2)C1c1ccccc1F (centres undefined) | 6.03% |  |
| Cc1c(S(=O)(=O)O)oc2c1C(=O)C(=O)c1c-2ccc2c1CCCC2(C)C | 28.5% |  |
| CCCN1Cc2cccc(C(=O)NCc3ccccc3)c2C1=O | 6.55% |  |
| CC(=O)Oc1c2c(c3c(c1CC=C(C)C)O[C@@]14C(=CC5CC1C(C)(C)OC4(C/C=C(\C)C(=O)O)C5=O)C3=O)OC(C)(CCC=C(C)C)C=C2 (some centres undefined) | 48.5% |  |

| Compound | activity change, negative = inhibition | Potency |
| --- | --- | --- |
| CCOC(=O)Cc1csc(NC(=O)C(C)(C)C)n1 | 4.85% |  |
| CC(NC(=O)Nc1ccccc1)c1ccccc1 (centres undefined) | 1.41% |  |
| COc1ccc(CCC(=O)c2c(O)cc(OC3OC(CO)C(O)C(O)C3O[C@@H]3OC(C)C(O)C(O)C3O)cc2O)cc1O (some centres undefined) | -9.52% |  |
| Nc1nc2[nH]c(=O)c(=O)[nH]c2c(=O)[nH]1 | -4.69% |  |
| O=C(NCCCNCc1ccccc1)c1ccc(/C=N/O)nc1 | 5.49% [at 7.66 µM] |  |
| CCCNc1ncnc2sc(C)c(C)c12 | -3.55% |  |
| CCCCNc1nc2ccccc2nc1NS(=O)(=O)c1cccs1 | 11.4% |  |
| CCN(CC)CCNC(=O)Cn1cnc2sc(C)c(S(=O)(=O)N3CCOCC3)c2c1=O | -2.24% |  |
| CCOC(=O)N1CCN(C(=O)COc2ccc(Br)cc2)CC1 | 10.7% [at 7.66 µM] |  |
| Fc1cccc(/C=N\N=C/c2cccc(F)c2)c1 | -4.64% |  |
| CN(Cc1ccco1)c1ncncc1-c1ccoc1 | -5.34% |  |
| CC(C)(C)c1ccc(C(=O)CSc2ncn[nH]2)cc1 | -4.94% |  |
| CCOc1c(N2CCCCC2)c(=O)c1=O | -9.98% |  |
| CC1OC(OCC2OC(Oc3c(-c4ccc(O)c(O)c4)oc4cc(O)cc(O)c4c3=O)C(O)C(O)C2O)[C@@H](O)C(O)C1O (some centres undefined) | -9.16% |  |
| CCC12CN3CC(CC)(CN(C1)C31C(=O)N(C)c3ccc(C)cc31)C2=O (centres undefined) | 0.969% |  |
| COc1ccc(-c2ccc(-c3noc(-c4ccncc4)n3)c(OC)n2)cc1 | 21.4% |  |
| O=C(Nc1ccc2c(c1)OCO2)C1CC(c2c(F)cccc2Cl)=NO1 (centres undefined) | -8.71% |  |
| CC1O[C@@H](Oc2c(-c3ccc(O)c(O)c3)oc3cc(O)cc(O)c3c2=O)C(O)C(O)C1O (some centres undefined) | -9.94% |  |
| CC(C)NC(=O)N1CCCC2(CCN(C(=O)c3cccn3C)CC2)C1 |  | 10 µM (active) |
| Nc1ncnc2c1ncn2C1CC(O)C(CO)O1 (centres undefined) | -5.52% |  |
| COc1ccc(OC)c(NC(=O)CSc2nc(N)c(-c3ccccc3)c(=O)[nH]2)c1 | 3.67% |  |
| Cc1nnc(SCc2cc(=O)[nH]c(N3CCN(Cc4ccccc4)CC3)n2)s1 | 18.7% |  |
